Nrf2 inh = inhibitors of Nrf2 signaling | A549 ARE-Fluc reporter, luciferase luminescence, 18-24 h | Potency, µM (top dose mostly 46 µM), without a hit: at the highest dose activity change, negative = inhibition, actives largely listed as inhibitors | actives 2.1% (n = 360,000); further: potency means the concentration at half of the fitted maximal effect; on the % scale 0 is the no-effect control and ±100 the full control effect; nearly all actives have a fitted effect of over 60% in size
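Concentration-response testing used A549 ARE_Fluc cells at 5000 cells/well. Following an 18-24 h compound incubation, viability was read by fluorescence (Ex 405/Em 525) and luciferase output by luminescence.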
LDHA inh = blocks human lactate dehydrogenase A; purified LDHA, NADH/diaphorase-resazurin fluorescence; active compounds read low; P00338; actives 0.15% (n = 480,000); activity change, % (values are at about 110 or 230 µM); AID 1347041; in the data active means activity change below about -30%; inconclusive means mostly about -25% to -30%;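 further: plate controls were DMSO wells for no effect and wells without enzyme for full effect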
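Remaining NADH was detected by diaphorase (0.133 mg/mL) converting 37 µM resazurin to fluorescent resorufin, read at 0 and 20 minutes. The preceding 5-minute room-temperature reaction used 2 nM LDHA, 0.2 mM sodium pyruvate and 0.06 mM NADH at pH 7.4.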
ERG Ets-DNA blk = ERG Ets/DNA interaction inhibition; P11308; fluorescence polarization, His-ERG Ets domain / labelled DNA; Potency, µM (titrated, usually from 76.9 µM), without a hit: at the top dose FP activity, negative = inhibition, most hits filed as inhibitors; actives 0.028% (n = 370,000); AID 624246; active means well fitted inhibition curve with a large enough effect in the polarisation, with a control signal flat; inconclusive means small, poorly fitted or top-dose-only effect, or effect the other way, or a change in a side signal; inactive means no such curve, though single readings can be large or run the other way; the % refers to the polarisation;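 further: polarization taken with two DNA probes labelled with fluorescein and Texas red; potency means the concentration at half of the fitted maximal effect; % of control where 0% means no effect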
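His-tagged ERG Ets domain (1 uM in the protein solution; 300mM KCl, 50mM Tris-HCl, 1mM EDTA, 1mM DTT, pH 7.5) received compound, then a probe mix of 5 nM fluorescein-DNA and 100nM Texas-615-DNA. Fluorescence polarization was read for both dyes.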
Nrf2 activator = activates Nrf2 signaling | AREc32 ARE-luciferase reporter (MCF7-derived line), luminescence, 24 h | Potency, µM (series often up to 46.1 µM), for inactives: at the top dose activation, most hits filed as activators | actives 0.31% (n = 410,000) | AID 624171; further: potency means the concentration at half of the fitted maximal effect; % of control where 0% means no effect; nearly all actives have a fitted effect of over 65% in size
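For detection, Steady-Glo was added and plates sat 30 min at RT; before that, AREc32_Fluc cells grown overnight in OPTI-MEM/5% FBS had been treated with 23 nL compound for 24 hr at 37 deg C.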
ALOX12 inh = blocks human arachidonate 12S-lipoxygenase; P18054; purified 12hLO, xylenol orange hydroperoxide absorbance; Potency, µM (titrated, usually from 108 µM), inactives show at the top dose activity change, negative = inhibition, actives largely listed as inhibitors; actives 1.1% (n = 580,000); AID 1671190; further: potency means the concentration at half of the fitted maximal effect; on the % scale 0 is the no-effect control and ±100 the full control effect
Target sequence (P18054 whole entry, looked up): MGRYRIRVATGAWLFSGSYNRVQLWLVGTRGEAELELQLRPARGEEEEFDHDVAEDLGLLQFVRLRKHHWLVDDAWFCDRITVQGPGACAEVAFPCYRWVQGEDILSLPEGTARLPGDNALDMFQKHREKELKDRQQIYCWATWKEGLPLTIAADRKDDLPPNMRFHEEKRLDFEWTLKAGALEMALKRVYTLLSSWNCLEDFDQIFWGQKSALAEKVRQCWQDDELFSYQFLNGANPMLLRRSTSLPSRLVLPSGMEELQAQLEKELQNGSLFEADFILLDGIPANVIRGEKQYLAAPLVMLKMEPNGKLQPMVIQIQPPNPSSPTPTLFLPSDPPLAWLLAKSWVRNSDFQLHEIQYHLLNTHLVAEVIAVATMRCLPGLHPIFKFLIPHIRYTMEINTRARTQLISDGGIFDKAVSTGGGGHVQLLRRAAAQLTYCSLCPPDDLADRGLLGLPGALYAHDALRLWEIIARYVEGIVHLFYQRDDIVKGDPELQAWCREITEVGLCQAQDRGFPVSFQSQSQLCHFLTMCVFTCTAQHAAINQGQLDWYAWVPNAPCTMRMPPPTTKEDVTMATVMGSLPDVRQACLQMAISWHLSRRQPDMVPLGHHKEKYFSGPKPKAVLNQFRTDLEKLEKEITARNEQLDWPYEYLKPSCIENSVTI
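Purified human 12hLO (150 nM final) in 25 mM Hepes, 0.01% Triton X-100, pH 7.0 was preincubated 15 min at room temperature with compound. Then 40 uM arachidonic acid was added, 30 min. Hydroperoxide was read by Fe-XO absorbance ratio 573/405 nm.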
A549 viability = A549 cytotoxicity, counter-screen for Nrf2 inhibitors. A549 ARE-Fluc cells, CellTiter-Fluor viability, 18-24 h. actives 0.16% (n = 390,000). Potency, µM (series often up to 46 µM), for the others: top-dose activity change, negative = cytotoxicity, hits mostly inhibitors; further: potency means the concentration at half of the fitted maximal effect; on the % scale 0 is the no-effect control and ±100 the full control effect
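Cytotoxicity counterscreen: CellTiter-Fluor fluorescence was measured in A549 ARE_Fluc cells after 18-24 h of compound exposure in a concentration series. The subsequent BugLite luminescent read reports ARE-luciferase activity.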
* = called active by the depositor; ? = inconclusive; . = not tested or not shown; [ ] = dose if it differs, or a comment. Hits are enriched below; roughly 2.7% of the tested compounds scored in any of these assays. Unless noted, the call rests on the fitted dose curve; in most records, active means well fitted curve in the direction sought with a large enough effect; inconclusive means small, poorly fitted or top-dose-only effect, or another doubt; inactive means no such curve, though single readings can be large; an effect the other way counts as inactive or inconclusive.

SMILES	Nrf2 inh	LDHA inh	ERG Ets-DNA blk	Nrf2 activator	ALOX12 inh	A549 viability
CN(C)C(CNC(=O)CCc1ncc(-c2ccc(F)cc2F)o1)c1ccco1 (stereo not drawn)	.	-6.2	.	.	42.4%	.
OCc1ccccc1-c1nc(NCc2ccccc2)nc2ccsc12	.	1.9	.	6.5%	14.1µM*	.
CS(=O)(=O)c1cccc(C(=O)NCc2coc(-c3cccs3)n2)c1	.	4.7	.	.	-10.2%	.
Cc1ccc2nc(NC(=O)CCn3c(=O)n(C)c4ccccc43)sc2c1	.	2.0	.	.	-4.4%	.
O=C(O)c1cccc(NC(=S)NC(=O)c2ccc3ccccc3c2)c1	21.2%	1.0	-0.5%	-2.4%	?	0.1%
Cn1c(=O)c2c(nc(Cl)n2CCOc2ccccc2)n(C)c1=O	25.9µM*	2.2	11.0%	-0.1%	?	3.6%
CN(C)C(=O)CCSc1ccc(F)cc1	.	1.9	.	.	1.4%	.
O=S(=O)(c1ccccc1Cl)N1CCCC(c2nc(-c3cccnc3)no2)C1 (stereo not drawn)	25.9µM*	2.3	2.3%	2.2%	22.1%	4.3%
Cc1cccc(N/N=C/c2ccc(Br)cc2)c1	.	5.7	.	.	?	.
COc1ccc2c(c1)C1=C(CC2)C(c2ccc(C)cc2)NC(=S)N1 (stereo not drawn)	?	1.6	8.3%	4.8%	39.8µM*	4.7%
CCN(CC)CC(=O)c1c(N)n(Cc2ccccc2)c(=O)n(C)c1=O	-11.0%	3.9	-1.4%	0.4%	7.2%	1.9%
COc1ccc(Nc2nc(C)c(NC(=O)c3cccc(C)c3)c(Nc3ccc(OC)cc3)n2)cc1	.	-3.0	.	.	35.5µM*	.
c1cc2nc(C34CC5CC(CC(C5)C3)C4)[nH]c2cn1	-4.8%	-32.6*	-0.5%	-0.6%	-24.5%	4.0%
COC(=O)c1cccc(Nc2c3c(nc4ccccc24)CCC3)c1	23.1µM*	-5.4	4.5%	0.2%	?	-27.3%
Cc1ccc(S(=O)(=O)N(C)CCCC(=O)Nc2ccncc2)cc1	9.2µM*	-10.9	-1.6%	-0.6%	10.0%[57.4 µM]	-5.8%
O=[N+]([O-])c1ccc(/C=[N+](\[O-])[C@@H]2CCCC[C@@H]2/[N+]([O-])=C/c2ccc([N+](=O)[O-])o2)o1	-3.6%	6.1	-0.2%	10µM*	?	20.6µM*
O=C(NN=Cc1ccc(F)cc1)c1cccc(S(=O)(=O)N2CCCC2)c1	3.5%	-9.3	-5.7%	0.2%	15.8µM*	-0.1%
CCC(C)NC(=O)Cn1ncc2ccccc2c1=O (stereo not drawn)	.	-1.9	.	.	?	.
Cc1ccnc(NC(=O)Cc2ccccc2Cl)c1	.	-10.3	.	.	17.5%	.
COC(=O)c1ccc(C(=O)OC)c(NC(=O)COc2ccc(OC)cc2)c1	.	-7.7	.	.	-0.9%	.
Cc1cccc(C)c1OCCNC(=O)COc1ccc2c(C)cc(=O)oc2c1	.	-6.3	.	.	33.1%	.
NCCCNc1ccc([N+](=O)[O-])cc1C(F)(F)F	3.3%	-10.5	-2.3%	-0.7%	-11.0%	-7.5%
CCc1ccc2nc(Nc3nc(COC)cc(=O)[nH]3)nc(C)c2c1	-12.4%	-7.9	-2.6%	-0.1%	-21.9%	3.7%
Cc1ccccc1C(=O)N1CCC2(CC1)OCCN2S(=O)(=O)c1ccc(Cl)cc1	.	-4.8	.	.	?	.
CC(=O)NC1(C)CCN(Cc2cccc(-c3ccc4ccccc4c3)c2)C1 (stereo not drawn)	.	.	.	.	-19.7%[176 µM]	.
SMILES	Nrf2 inh	LDHA inh	ERG Ets-DNA blk	Nrf2 activator	ALOX12 inh	A549 viability
S=C(Nc1ccccc1)Nc1nc2ccccc2n1CCOc1ccc(Cl)cc1	?	-1.2	3.8%	-1.5%	8.91µM*	-10.9%
COc1cccc(NS(=O)(=O)c2ccc3c(c2)C2C=CCC2C(c2ccc(C(=O)O)cc2)N3)c1 (stereo not drawn)	-7.7%	15.7	.	0.1%	12.6µM*	-2.9%
Cc1cccn2c(=O)c3cc(C(=O)NCCc4ccc(S(N)(=O)=O)cc4)n(C)c3nc12	0.9%	-20.4	-12.9%	0.1%	-39.0%	3.2%
CC1=CCC2C(C1)C2(C)C (stereo not drawn)	.	.	.	.	79.4µM*	.
COc1ccc(COC(=O)N/C=C/c2ccco2)cc1	?	1.5	7.8%	4.2%	?	-2.3%
COc1cc2sc3cc(NCCCN4CCOCC4)ccc3c(=O)c2cc1OC	3.5%	0.4	3.6%	17.9%	-0.6%	3.5%

Source: PubChem
